The source of these data is PubChem BioAssay (EPA / NIEHS).

What all share (conditions): mRNA level, 48 h; actives raise or lower the signal
Read-out in assay [1]: Apoptosis regulator Bcl-2 (Homo sapiens) (UniProt P10415)
In words: LTEA_HepaRG_BCL2: Life Technologies and Expression Analysis (LTEA) Assay for Bcl-2 gene using HepaRG (AID 2283475). The procedure, abridged: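 Each chemical was tested in duplicate on HepaRG cultures held in serum-free induction medium for 48 h, highest concentration 100 uM with half-log dilutions. Transcript levels came from multiplexed qRT-PCR, normalised to housekeeping genes; activity was scored in either direction relative to DMSO.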

Read-out in assay [2]: Bcl-2 (BID) gene, BID (gene 637)
In words: LTEA_HepaRG_BID: Life Technologies and Expression Analysis (LTEA) Assay for Bcl-2 (BID) gene using HepaRG (AID 2283476). The procedure, abridged: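 Assay used HepaRG hepatic cells treated 48 h in serum-free medium with half-log dilutions from 100 uM. Endpoint: BID mRNA, qRT-PCR, normalized to ACTB/GAPDH/POLR2A.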

Read-out in assay [3]: Caspase-3 (Homo sapiens) (UniProt P42574)
In words: LTEA_HepaRG_CASP3: Life Technologies and Expression Analysis (LTEA) Assay for cysteine-aspartic acid protease (CASP3) using HepaRG (AID 2283477). The procedure, abridged:
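Differentiated human HepaRG cells in serum-free induction medium were exposed 48 h to 8-point half-log concentrations from 100 uM (0.5% DMSO vehicle). CASP3 mRNA was measured by qRT-PCR, normalised to ACTB, GAPDH and POLR2A, with bidirectional fitting against DMSO.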

Read-out in assay [4]: Cytochrome P450 (CYP24A1), CYP24A1 (gene 1591)
In words: LTEA_HepaRG_CYP24A1: Life Technologies and Expression Analysis (LTEA) Assay for Cytochrome P450 (CYP24A1) using HepaRG (AID 2283478). The procedure, abridged:
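Differentiated HepaRG cells, pre-cultured 48 h, were exposed in duplicate for 48 h in serum-free induction medium to 8 half-log concentrations (top 100 uM, 0.5% DMSO). CYP24A1 mRNA was quantified by TaqMan qRT-PCR, normalized to ACTB/GAPDH/POLR2A, fitted bidirectionally versus DMSO.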

Read-out in assay [5]: Cytochrome P450 (CYP1A2), CYP1A2 (gene 1544)
In words: LTEA_HepaRG_CYP1A2: Life Technologies and Expression Analysis (LTEA) Assay for Cytochrome P450 (CYP1A2) using HepaRG (AID 2283479). Put shortly: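 Differentiated human HepaRG cells in serum-free induction medium were exposed in duplicate for 48 h to 8-point half-log concentrations up to 100 uM in 0.5% DMSO. CYP1A2 mRNA measured by qRT-PCR, normalized to ACTB, GAPDH, POLR2A; bidirectional fit vs DMSO.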

Read-out in assay [6]: cysteine-aspartic acid protease (CASP8), CASP8 (gene 841)
In words: LTEA_HepaRG_CASP8: Life Technologies and Expression Analysis (LTEA) Assay for cysteine-aspartic acid protease (CASP8) using HepaRG (AID 2283480). Put shortly: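 qRT-PCR readout of CASP8 mRNA, normalized to three housekeeping genes, after 48 h chemical exposure of HepaRG cells; 8-point half-log series, top 100 uM, 0.5% DMSO vehicle. Bidirectional curve fitting against DMSO baseline.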

Read-out in assay [7]: Cytochrome P450 (CYP2B6), CYP2B6 (gene 1555)
In words: LTEA_HepaRG_CYP2B6: Life Technologies and Expression Analysis (LTEA) Assay for Cytochrome P450 (CYP2B6) using HepaRG (AID 2283481). Put shortly: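 Differentiated HepaRG cells, serum-free induction medium, exposed 48 h in duplicate to 8-point half-log concentrations from 100 uM in 0.5% DMSO. CYP2B6 mRNA by qRT-PCR, normalized to ACTB, GAPDH, POLR2A; bidirectional fit versus DMSO.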

Read-out in assay [8]: CYP2C8 (gene 1558)
In words: LTEA_HepaRG_CYP2C8: Life Technologies and Expression Analysis (LTEA) Assay for CYP2C8 using HepaRG (AID 2283483). Put shortly: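 HepaRG (human liver line), 48 h chemical exposure, 8-pt half-log series from 100 uM, 0.5% DMSO vehicle. Readout: CYP2C8 transcript by qRT-PCR, housekeeping-normalized. Bidirectional fit vs DMSO baseline.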

Read-out in assay [9]: CYP2C9 (gene 1559)
In words: LTEA_HepaRG_CYP2C9: Life Technologies and Expression Analysis (LTEA) Assay for CYP2C9 using HepaRG (AID 2283484). The procedure, abridged:
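HepaRG, 48 h dosing, 8-pt half-log series, top 100 uM, 0.5% DMSO vehicle. Read-out: CYP2C9 transcript by TaqMan qRT-PCR, housekeeping-normalized (ACTB/GAPDH/POLR2A). Gain or loss fitted vs DMSO baseline.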

Read-out in assay [10]: CYP2E1 (gene 1571)
The assay can be described thus: LTEA_HepaRG_CYP2E1: Life Technologies and Expression Analysis (LTEA) Assay for CYP2E1 using HepaRG (AID 2283485). The procedure, abridged:
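Assay uses 48 h exposure of HepaRG hepatic cells, eight concentrations to 100 uM. Expression of CYP2E1 is quantified by TaqMan qRT-PCR with ACTB, GAPDH and POLR2A normalization; curves fitted in both directions relative to vehicle.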

Read-out in assay [11]: CYP4A11 (gene 1579)
The assay can be described thus: LTEA_HepaRG_CYP4A11: Life Technologies and Expression Analysis (LTEA) Assay for CYP4A11 using HepaRG (AID 2283486). Put shortly: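 Differentiated HepaRG cells, serum-free induction medium, exposed 48 h in duplicate to 8-point half-log series from 100 uM in 0.5% DMSO. CYP4A11 mRNA measured by qRT-PCR, normalized to ACTB, GAPDH, POLR2A; bidirectional fit versus DMSO.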

Read-out in assay [12]: DNA damage-inducible transcript 3 (DDIT3), DDIT3 (gene 1649)
In words: LTEA_HepaRG_DDIT3: Life Technologies and Expression Analysis (LTEA) Assay for DNA damage-inducible transcript 3 (DDIT3) using HepaRG (AID 2283488). The procedure, abridged:
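Eight-point concentration-response (100 uM highest, half-log dilutions) in HepaRG, 48 h, duplicate wells. Endpoint: qRT-PCR mRNA, normalized (ACTB, GAPDH, POLR2A), bidirectional fitting with DMSO as baseline.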

Read-out in assay [13]: Pro-epidermal growth factor (Homo sapiens) (UniProt P01133)
The assay can be described thus: LTEA_HepaRG_EGF: Life Technologies and Expression Analysis (LTEA) Assay for Epidermal growth factor (EGF) using HepaRG (AID 2283489). Put shortly: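 Differentiated human HepaRG cells, plated 48 h then switched to serum-free induction medium, were exposed for 48 h to test chemicals (8-point half-log series, top 100 uM, 0.5% DMSO). EGF mRNA was quantified by qRT-PCR, normalized to ACTB, GAPDH, POLR2A.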

Read-out in assay [14]: Early growth response protein 1 (EGR1) transcription factor, EGR1 (gene 1958)
The assay can be described thus: LTEA_HepaRG_EGR1: Life Technologies and Expression Analysis (LTEA) Assay for Early growth response protein 1 (EGR1) transcription factor using HepaRG (AID 2283490). The procedure, abridged:
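HepaRG, 48 h exposure, 8-pt half-log series from 100 uM, 0.5% DMSO vehicle; EGR1 transcript by TaqMan qRT-PCR (Fluidigm array), housekeeping-normalized; bidirectional fit relative to DMSO baseline.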

Read-out in assay [15]: Ezrin (EZR), EZR (gene 7430)
The assay can be described thus: LTEA_HepaRG_EZR: Life Technologies and Expression Analysis (LTEA) Assay for Ezrin (EZR) using HepaRG (AID 2283491). Put shortly:
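Read-out is EZR transcript level by qRT-PCR, normalized to three housekeeping genes and fitted bidirectionally against the DMSO control. Human HepaRG cells received test chemicals for 48 h at eight half-log concentrations up to 100 uM in 0.5% DMSO.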

Read-out in assay [16]: CYP3A5 (gene 1577)
The assay can be described thus: LTEA_HepaRG_CYP3A5: Life Technologies and Expression Analysis (LTEA) Assay for CYP3A5 using HepaRG (AID 2283493). The procedure, abridged: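 Readout was CYP3A5 mRNA by qRT-PCR. HepaRG cultures were exposed for 48 h in serum-free induction medium to chemicals at up to 100 uM, and responses were fitted in both directions relative to DMSO vehicle.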

Read-out in assay [17]: Fatty Acid-Binding Protein 1 (FABP1), FABP1 (gene 2168)
The assay can be described thus: LTEA_HepaRG_FABP1: Life Technologies and Expression Analysis (LTEA) Assay for Fatty Acid-Binding Protein 1 (FABP1) using HepaRG (AID 2283494). The procedure, abridged: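 qRT-PCR readout of FABP1 transcript (normalized to three housekeeping genes) after 48 h chemical exposure of HepaRG cells; eight concentrations, half-log steps, max 100 uM, 0.5% DMSO vehicle; gain or loss fitted relative to DMSO baseline.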

Read-out in assay [18]: Cytochrome P450 2C19 (Homo sapiens) (UniProt P33261)
In words: LTEA_HepaRG_CYP2C19: Life Technologies and Expression Analysis (LTEA) Assay for CYP2C19 using HepaRG (AID 2283482). Put shortly:
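Differentiated human HepaRG cells were exposed for 48 h in serum-free induction medium to 8 concentrations (top 100 uM, half-log steps, 0.5% DMSO). CYP2C19 mRNA was measured by qRT-PCR, normalized to ACTB/GAPDH/POLR2A, and fitted bidirectionally against DMSO.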

Read-out in assay [19]: Cytochrome P450 3A4 (Homo sapiens) (UniProt P08684)
In words: LTEA_HepaRG_CYP3A4: Life Technologies and Expression Analysis (LTEA) Assay for CYP3A4 using HepaRG (AID 2283487). Put shortly:
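HepaRG, 48 h exposure, 8-pt CRC from 100 uM (half-log), 0.5% DMSO, duplicates; serum-free induction medium. Readout: CYP3A4 mRNA, qRT-PCR, ACTB/GAPDH/POLR2A normalization. Bidirectional fit vs DMSO.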

Read-out in assay [20]: Cytochrome P450 3A7 (Homo sapiens) (UniProt P24462)
In words: LTEA_HepaRG_CYP3A7: Life Technologies and Expression Analysis (LTEA) Assay for CYP3A7 using HepaRG (AID 2283492). The procedure, abridged:
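HepaRG cells plated 48 h, then dosed in serum-free induction medium for 48 h at 8 concentrations (top 100 uM, half-log steps, 0.5% DMSO). CYP3A7 mRNA by qRT-PCR, normalised to ACTB/GAPDH/POLR2A; bidirectional fit versus DMSO.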

Active and inactive are the calls of the source. Rule for the calls: active = hit-call score of the fitted dose curve at least 0.9, where 1 is the maximum; inactive = score below 0.9.

Caspase-3 (Homo sapiens), sequence (P42574 whole entry, looked up): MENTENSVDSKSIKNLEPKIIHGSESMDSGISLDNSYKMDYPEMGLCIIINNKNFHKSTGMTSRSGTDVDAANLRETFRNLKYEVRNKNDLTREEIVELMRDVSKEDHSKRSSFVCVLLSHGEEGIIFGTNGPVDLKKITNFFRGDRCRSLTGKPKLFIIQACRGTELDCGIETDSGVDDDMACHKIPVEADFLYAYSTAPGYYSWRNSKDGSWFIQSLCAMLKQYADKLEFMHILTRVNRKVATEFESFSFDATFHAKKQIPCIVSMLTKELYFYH
Apoptosis regulator Bcl-2 (Homo sapiens), sequence (P10415 whole entry, looked up): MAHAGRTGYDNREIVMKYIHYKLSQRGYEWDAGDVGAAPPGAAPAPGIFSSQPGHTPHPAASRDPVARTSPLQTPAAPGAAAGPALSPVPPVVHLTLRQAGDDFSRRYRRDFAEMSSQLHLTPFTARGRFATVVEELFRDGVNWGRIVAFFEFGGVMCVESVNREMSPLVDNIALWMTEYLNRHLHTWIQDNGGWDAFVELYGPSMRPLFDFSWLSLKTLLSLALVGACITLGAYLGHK
Cytochrome P450 2C19 (Homo sapiens), sequence (P33261 whole entry, looked up): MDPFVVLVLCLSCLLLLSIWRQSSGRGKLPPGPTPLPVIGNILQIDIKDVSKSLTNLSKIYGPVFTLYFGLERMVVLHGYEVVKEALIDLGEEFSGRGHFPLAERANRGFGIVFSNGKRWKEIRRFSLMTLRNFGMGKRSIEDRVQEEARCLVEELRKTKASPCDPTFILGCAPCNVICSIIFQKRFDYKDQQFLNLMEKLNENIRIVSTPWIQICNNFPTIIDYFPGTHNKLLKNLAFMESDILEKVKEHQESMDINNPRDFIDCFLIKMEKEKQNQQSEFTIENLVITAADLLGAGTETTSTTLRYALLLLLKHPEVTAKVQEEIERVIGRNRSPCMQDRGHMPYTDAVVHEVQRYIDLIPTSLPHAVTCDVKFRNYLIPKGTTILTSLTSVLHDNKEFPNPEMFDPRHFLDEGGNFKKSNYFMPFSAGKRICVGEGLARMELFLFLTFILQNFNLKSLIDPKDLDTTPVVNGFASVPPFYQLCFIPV
Cytochrome P450 3A7 (Homo sapiens), sequence (P24462 whole entry, looked up): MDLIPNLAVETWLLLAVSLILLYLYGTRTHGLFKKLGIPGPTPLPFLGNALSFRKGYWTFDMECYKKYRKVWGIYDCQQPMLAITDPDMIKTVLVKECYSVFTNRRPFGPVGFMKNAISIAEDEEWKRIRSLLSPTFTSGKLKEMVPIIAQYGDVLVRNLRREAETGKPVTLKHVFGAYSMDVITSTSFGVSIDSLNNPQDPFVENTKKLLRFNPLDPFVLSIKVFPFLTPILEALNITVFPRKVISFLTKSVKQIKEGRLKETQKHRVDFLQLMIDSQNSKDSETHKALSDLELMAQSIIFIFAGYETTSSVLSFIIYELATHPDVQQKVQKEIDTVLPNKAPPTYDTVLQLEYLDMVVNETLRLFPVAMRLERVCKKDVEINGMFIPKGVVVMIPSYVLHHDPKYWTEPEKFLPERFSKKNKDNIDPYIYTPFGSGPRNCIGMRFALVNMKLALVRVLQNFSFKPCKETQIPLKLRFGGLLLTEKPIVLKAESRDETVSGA
Cytochrome P450 3A4 (Homo sapiens), sequence (P08684 whole entry, looked up): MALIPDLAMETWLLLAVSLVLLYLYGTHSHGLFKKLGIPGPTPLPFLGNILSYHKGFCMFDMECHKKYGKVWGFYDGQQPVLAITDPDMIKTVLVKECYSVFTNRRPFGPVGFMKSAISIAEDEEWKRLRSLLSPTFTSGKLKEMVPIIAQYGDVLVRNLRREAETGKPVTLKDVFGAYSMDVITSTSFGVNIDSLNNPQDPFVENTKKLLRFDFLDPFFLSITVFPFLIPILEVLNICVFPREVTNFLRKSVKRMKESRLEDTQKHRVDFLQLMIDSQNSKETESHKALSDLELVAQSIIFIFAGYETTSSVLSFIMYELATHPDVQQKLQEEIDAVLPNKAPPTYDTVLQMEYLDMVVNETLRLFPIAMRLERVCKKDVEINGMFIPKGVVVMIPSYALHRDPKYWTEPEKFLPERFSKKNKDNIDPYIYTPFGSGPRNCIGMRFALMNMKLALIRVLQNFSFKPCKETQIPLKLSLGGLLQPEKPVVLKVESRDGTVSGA

As for `CCCOC(=O)c1ccc(O)cc1`, the outcome in assay [1], in assay [2], in assay [3], in assay [4], in assay [5] and in [6] was inactive. Besides, the outcome in assay [7], in [8], in assay [9], in assay [10], in assay [11] and in assay [12] was inactive. For the same compound, the call in assay [13], in [14], in assay [15], in [16] and in [17] was inactive.
What is called AC50 is the midpoint of the concentration-response curve, whichever way the signal moves. Regarding `O=C(OCCOCCOC(=O)c1ccccc1)c1ccccc1`, the compound was classed as inactive in assay [1], in assay [3], in assay [4], in [6], in [7] and in assay [18]. Also, the result in assay [8], in [9], in [10], in assay [11], in assay [19] and in assay [12] was inactive. The compound was called inactive in assay [13], in assay [14], in assay [15], in assay [20], in [16] and in assay [17]. In addition, in assay [5], the AC50 was 68.9 µM (active).
For the compound `c1ccc2cc3c(ccc4ccccc43)cc2c1`, the compound was classed as inactive in assay [1], in [2], in assay [3], in [4], in [6] and in assay [13]. For the same compound, the outcome in assay [15] was inactive. Besides, the AC50 in [5] is 1.99 µM (active); in assay [7], 9.39 µM (active); in [18], 15.2 µM (active); in assay [8] it was 13.7 µM (active); in assay [9], 11.8 µM (active); in assay [10], 22.3 µM (active). In addition, the concentration at half-maximal activity (AC50) in assay [11] is 32.8 µM (active); in [19] it was 3.99 µM (active); in assay [12] it was 17.7 µM (active); in [14], 27.9 µM (active); in assay [20], 15.7 µM (active); in assay [16], 7.18 µM (active). Also, the AC50 in assay [17] is 21.7 µM (active).
As for `CC(C)(C)CC(C)(C)c1ccc(O)c(-n2nc3ccccc3n2)c1`, the outcome in [1], in [2], in [3], in [4], in assay [6] and in assay [8] was inactive. Moreover, the outcome in assay [9], in [12], in assay [14], in [15] and in assay [16] was inactive. The AC50 is 31.3 µM (active) in assay [5]; 13.1 µM (active) in [7]; 12.7 µM (active) in assay [18]; 58.2 µM (active) in assay [10]; 50 µM (active) in assay [11]; 50 µM (active) in assay [13]. Also, the half-maximal activity concentration (AC50) in [17] was 50 µM (active).
